PubChem BioAssay (NCI)
About 83,000 compounds went through this panel and 20% of them were active in at least one assay; those are over-represented in the sample as a whole.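 Single-concentration screen, 48 h exposure, 96-well plates. Endpoint: percent growth. Below 10 = active.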 Calls of active or inactive are those of the source.

Key:
Test in all cases: NCI-60 one-dose screen, 48 h (100 = growth as untreated, 0 = no growth, -100 = all killed)
[1] = system: NCI-H23 lung; details: 10 µM unless noted
[2] = system: NCI-H226 lung; details: 10 µM unless noted
[3] = system: NCI-H322M lung; details: 10 µM unless noted
[4] = system: HOP-62 NSCLC; details: 10 µM unless noted
[5] = system: NCI-H460 lung; details: 10 µM unless noted
[6] = system: 786-0 renal; details: 10 µM unless noted
[7] = system: MDA-MB-231 breast; details: 10 µM unless noted
[8] = system: SF-268 CNS; details: 10 µM unless noted
[9] = system: SF-539 CNS; details: 10 µM unless noted
[10] = system: M14 melanoma; details: 10 µM unless noted
[11] = system: HCT-15 colon; details: 10 µM
[12] = system: U251 CNS; details: 10 µM unless noted
[13] = system: UACC-62 melanoma; details: 10 µM unless noted
[14] = system: SK-MEL-28 melanoma; details: 10 µM unless noted
[15] = system: UO-31 renal; details: 10 µM unless noted
[16] = system: OVCAR-5 ovarian; details: 10 µM unless noted
[17] = system: MDA-MB-435 melanoma; details: 10 µM unless noted
[18] = system: SW-620 colon; details: 10 µM unless noted
[19] = system: MCF7 breast; details: 10 µM unless noted
[20] = system: KM12 colon; details: 10 µM unless noted

Measured: growth

COc1ccc(C(=O)c2ccc([As]=O)cc2)cc1 (stereo not drawn)
active: [1] -43.4% | [2] -59.6% | [3] -94.1% | [4] -86.1% | [5] -62.5% | [6] -99.5% | [7] -71% | [8] -83.5% | [9] -91.6% | [10] -84% | [11] -73% | [12] -98.1% | [13] -82.1% | [14] -87.1% | [15] -95% | [16] -84.2% | [17] -80.9% | [18] -64.4% | [19] -20.3% | [20] -93.7%

C[C@]12CCC(=O)CC1CC[C@@H]1C2CC[C@@]2(C)C1CC[C@@H]2OC(=O)CC[Se][Se]CCC(=O)O[C@H]1CCC2[C@@H]3CCC4CC(=O)CC[C@]4(C)C3CC[C@@]21C (stereo partly drawn)
inactive: [1] 102% | [2] 93% | [3] 84.1% | [4] 82.4% | [5] 95.9% | [6] 107% | [7] 94.3% | [8] 94.1% | [9] 103% | [10] 78.7% | [11] 97.4% | [12] 81.3% | [13] 88.5% | [14] 98.9% | [15] 90.5% | [16] 102% | [17] 88.5% | [18] 122% | [19] 80.8% | [20] 103%

CC1(C)N=C(N)N=C(N)N1c1cccc(C(=O)Nc2cccc(S(=O)(=O)F)c2)c1
inactive: [1] 107% | [2] 99% | [3] 100% | [4] 105% | [5] 97.3% | [6] 99.5% | [7] 113% | [8] 112% | [10] 102% | [12] 99.8% | [13] 99% | [14] 103% | [15] 78.5% | [16] 89.4% | [17] 98.4% | [18] 93.5% | [19] 95.5% | [20] 102%
